The text below walks through data of publication PMC7819943, “Rice protein-binding microarrays: a tool to detect cis-acting elements near promoter regions in rice”.

The full ranking holds about 68,000 sequences; the median of “fluorescence intensity (a.u.)” is about 9,100, and the highest 2% start at about 16,000. This is one part of a sample in which the highest values are shown more often than they occur.

Sequence of OsWRKY34 (Q0JBA9 entry or part of it): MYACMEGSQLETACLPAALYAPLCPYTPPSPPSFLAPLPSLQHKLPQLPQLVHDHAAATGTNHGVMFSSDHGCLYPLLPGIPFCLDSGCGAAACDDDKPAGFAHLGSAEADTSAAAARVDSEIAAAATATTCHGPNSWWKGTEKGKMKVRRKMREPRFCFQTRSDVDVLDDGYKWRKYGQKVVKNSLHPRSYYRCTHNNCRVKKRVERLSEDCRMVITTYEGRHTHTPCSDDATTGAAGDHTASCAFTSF

This assay concerns the target OsWRKY34 (Oryza sativa, UniProt Q0JBA9 1-250). Put plainly: protein-binding microarray (RPBM); PBS, 2% BSA, 51.3 ng/ul salmon testes DNA, 50 uM zinc acetate, 200 nM TF, 25 C, 1 h; high values mean tight binding. Particulars: protein: recombinant; tags: N-terminal polyhistidine and DsRed monomer fusion (pET32a); label: CyDye5-dUTP incorporated in the synthesized complementary strand; 3' TTTTT single-stranded linker to array surface; dsDNA, one strand shown. A digest of the protocol: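 A custom Agilent array was converted to double-stranded form by primer extension with Cy5-dUTP and blocked with 2% BSA. Protein at 200 nM in PBS with 2% BSA, salmon testes DNA and 50 µM zinc acetate was applied for 1 h at 25 °C, followed by washing. The proteins were polyhistidine–DsRed N-terminal fusions of transcription factors, expressed in E. coli BL21-CodonPlus and Ni–NTA-purified. The binding signal is per-feature fluorescence intensity (arbitrary units) from an Axon 4000B scanner.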
In the case of “ACCCAATCTCAATTTGCCCTGTTGCCAACCCTAGTGATGACGGAGTCACCTAGTGCAG”, the binding signal was 8520 fluorescence intensity (a.u.).
Regarding “ACCGAATCCGAATCCCGCGTTTCTTTGTTGCGCGCGCGACCGGAGTCACCTAGTGCAG”, the binding signal is 10100 fluorescence intensity (a.u.).
Take “ATCACATCAACCTGTCATATACACACAACTTTTCAGTCATCGGAGTCACCTAGTGCAG”: the binding signal was 8530 fluorescence intensity (a.u.).
To “ACGCCGTTAACTTTTTATCCAATGTTTGACCATTCGTCTTCGGAGTCACCTAGTGCAG” belongs 13000 fluorescence intensity (a.u.).
The same measure for “CGGGCGGGGCGGGGCGGGTTCGCTCGTCGGATGTGTGGATCGGAGTCACCTAGTGCAG”: 23900 fluorescence intensity (a.u.); for “TTGCTCGTATTTTCTCCCCAAAGTCATCAACTTTGATGCTCGGAGTCACCTAGTGCAG”: 19000 fluorescence intensity (a.u.).
As for “AGATGTTTCCGCTGATACTTTGATACGTCGTCCTTATTTGCGGAGTCACCTAGTGCAG”, the binding signal is 10800 fluorescence intensity (a.u.).
The same measure for “CTCACTTGCATCTTTCCAATATCTTAGTCATTCATTAATACGGAGTCACCTAGTGCAG”: 8520 fluorescence intensity (a.u.); for “AAACTGTTCTCCTCCACTTGCCTATCTTATCCTCTCTTATCGGAGTCACCTAGTGCAG”: 8930 fluorescence intensity (a.u.).
Turning to “CTGTCCTCTATCGATTGTTCTGACTTGGGTCACCATGTAACGGAGTCACCTAGTGCAG”, the binding signal is 8990 fluorescence intensity (a.u.).
Turning to “TACTTACTCCCTCCGTATTTTAATGTATGACGCCGTTGACCGGAGTCACCTAGTGCAG”, the binding signal is 14200 fluorescence intensity (a.u.).
Take “TCGAAATGTTTGACACCGTTGACTTTTTAGCACATGTTTACGGAGTCACCTAGTGCAG”: the binding signal was 19000 fluorescence intensity (a.u.).
Consider “CGCTGCTTCTGATCATCTCCCGTTCTTGCATTCTTCTTCTCGGAGTCACCTAGTGCAG”, for which the binding signal was 19400 fluorescence intensity (a.u.).
As to “CTTTAATTTTAATTAGAGTTTCTTGCATCGGTTTCCAATGCGGAGTCACCTAGTGCAG”, the binding signal was 27700 fluorescence intensity (a.u.).
“CTCGCCATCTCTGCCGCCGGTCCGCCGCCTCGCTCGCTCGCGGAGTCACCTAGTGCAG”: the binding signal was 9470 fluorescence intensity (a.u.).
Turning to “ATTTGTTTCTAAATATTTGACACCGTTGACTTTTTAGCACCGGAGTCACCTAGTGCAG”, the binding signal was 24100 fluorescence intensity (a.u.).
As to “CTGGATCTCCTCTCTCTCTCTCTCTCTCTGTCCTTCTTCTCGGAGTCACCTAGTGCAG”, the binding signal was 10800 fluorescence intensity (a.u.).
On to “TGATCTGATCTGACAATTTGGGCGGGCTGTGTTTTATGAACGGAGTCACCTAGTGCAG”, for which the binding signal is 12900 fluorescence intensity (a.u.).
Regarding “CGTCTCGTTTCTCATCTCAAAATTTCGCGCCTCGTCGCCGCGGAGTCACCTAGTGCAG”, the binding signal is 8640 fluorescence intensity (a.u.).
As for “GCGAGTGAGGAGGGGCGGCGCGCGGTGGCCGGCGGGTGAGCGGAGTCACCTAGTGCAG”, the binding signal was 8070 fluorescence intensity (a.u.).
Take “TCTCGGCTCGCAATGCTTTTTGGAGTTTTGTTTCTCTCCCCGGAGTCACCTAGTGCAG”: the binding signal was 10200 fluorescence intensity (a.u.).
For “CGACGGGAGAGGAGGAGCCGGTGGGCGGGGTGGGGCCCACCGGAGTCACCTAGTGCAG”, the binding signal is 11000 fluorescence intensity (a.u.).
“TCTTGTATTCTCCACTAGTCTTGGGTCATCCATTCTTCAGCGGAGTCACCTAGTGCAG”: the binding signal is 8550 fluorescence intensity (a.u.).
For “TCTGGTTGATTGATCGATTTGGGGAATTGGGGATCTAGCTCGGAGTCACCTAGTGCAG”, the binding signal is 12000 fluorescence intensity (a.u.).
In the case of “TTATACCACCGGATGCTGACACCATTCATCCGCTCTTCCTCGGAGTCACCTAGTGCAG”, the binding signal was 10700 fluorescence intensity (a.u.).
For the sequence “TAATGTATGACGTCGTTGACTTTTTGTTAAACGTTTGATCCGGAGTCACCTAGTGCAG”, the binding signal is 15600 fluorescence intensity (a.u.).
Turning to “AGTGGTGCATTCTGTTTTTTTATATATTATTATTTGTTTACGGAGTCACCTAGTGCAG”, the binding signal is 9050 fluorescence intensity (a.u.).
Consider “TGTGTGAGATTTTTGCATGTTTTTGTTGTGTTTGTTCATACGGAGTCACCTAGTGCAG”, for which the binding signal is 8580 fluorescence intensity (a.u.).
Regarding “CACTACCTCAGTATTCTCTACTACTACTCTTTTCTCAGAGCGGAGTCACCTAGTGCAG”, the binding signal is 8470 fluorescence intensity (a.u.).
The same measure for “CATATACTCTATCCGTTTCTAAATATTTGACGCCGTTGACCGGAGTCACCTAGTGCAG”: 16200 fluorescence intensity (a.u.); for “TCCCTCTCTCTCTCTCTCTTCGTTTCCGCGCGCGCGCGCGCGGAGTCACCTAGTGCAG”: 9340 fluorescence intensity (a.u.).
As to “GGGGCGATTTTTTTTTTTTTTTAGAATTGCGAGATAGGGGCGGAGTCACCTAGTGCAG”, the binding signal is 10700 fluorescence intensity (a.u.).
Consider “CTTCTCTCCTCTCCGCTGTGGTTTCTTGCTGGTTCTTGGACGGAGTCACCTAGTGCAG”, for which the binding signal is 10400 fluorescence intensity (a.u.).
The same measure for “GGTTTTTTTCCCGCTTATCCCACTTCTAGTCTATCTTTTTCGGAGTCACCTAGTGCAG”: 19300 fluorescence intensity (a.u.); for “TTATTATGGTTATATTGTACTAATTCATTGTCCAGGTTTTCGGAGTCACCTAGTGCAG”: 8430 fluorescence intensity (a.u.); for “TCGGTTGGTTGGGAATTTCCATGACTATTTTCACCTATAACGGAGTCACCTAGTGCAG”: 8650 fluorescence intensity (a.u.).
The same measure for “GCGCCGTTGTTCTTCCTGCCACATCCATCCTGGTGAGCACCGGAGTCACCTAGTGCAG”: 12700 fluorescence intensity (a.u.); for “GCGCTGTCAGTGTGTGGGTGGTAGTATATTTTTTTCTTTTCGGAGTCACCTAGTGCAG”: 12500 fluorescence intensity (a.u.).
Turning to “GTCCGCATCTCATCCTTCCGCAAGTCCGTATCTCATCCCTCGGAGTCACCTAGTGCAG”, the binding signal is 10400 fluorescence intensity (a.u.).
On to “ATAGTACGAATGGTTAGCCCAAAAGTCAGTGTCTTCATTCCGGAGTCACCTAGTGCAG”, for which the binding signal is 10300 fluorescence intensity (a.u.).
To “CAGAGTGCAAGCCAATCATCGCCACCACGCTACGCTACACCGGAGTCACCTAGTGCAG” belongs 8130 fluorescence intensity (a.u.).
The same measure for “CACAGATCCACTCCATTGCTTCACTACTGCTTTGCTTTTGCGGAGTCACCTAGTGCAG”: 11000 fluorescence intensity (a.u.).
